# Assay results reported in PubChem BioAssay (NCATS).
# Records with an inconclusive call do not appear. Entries that show only a call come without a potency. Activity calls are given as the source filed them. Unless noted, calls come from the whole dose curve; as a rule, active = well fitted curve in the direction sought with a large enough effect; inconclusive = small, poorly fitted or top-dose-only effect, or another doubt; inactive = no such curve, though single readings can be large; an effect the other way counts as inactive or inconclusive.
# How the values were obtained:
# [1] = molecular target: Pyruvate kinase (Leishmania mexicana) (UniProt Q27686); assay: qHTS Validation Assay for Inhibitors of Leishmania Mexicana Pyruvate Kinase (AID 945)
# Procedure, shortened: (§1)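 Eight-point qHTS titrations in triplicate, data normalized to DMSO neutral control. Reaction: 0.2 nM LmPYK E451W mutant, 0.5 mM PEP, 0.1 mM ADP, 7 mM MgCl2, pH 7.2, one hour at room temperature; luminescent ATP detection.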
# [2] = molecular target: Pyruvate kinase PKM (Homo sapiens) (UniProt P14618); assay: qHTS Assay for Activators of Human Muscle Pyruvate Kinase (AID 954; active = well fitted curve in the direction sought with a large enough effect, not every such curve was filed as active)
# Procedure, shortened: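 Human PKM2 activity is measured as ATP generation, detected by luciferase-coupled luminescence. The enzyme (0.1 nM) acts on 0.5 mM PEP and 0.1 mM ADP for 1 h at ambient temperature; data are normalized to uninhibited and full-inhibition wells.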
# [3] = molecular target: Alpha-galactosidase (Coffea arabica) (UniProt Q42656); assay: Counterscreen for Glucocerebrosidase Inhibitors: qHTS Assay for Coffee Bean alpha-Galactosidase at pH 4.5 (AID 957); note: series mostly up to about 77 µM
# Procedure, shortened: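 Coffee bean alpha-galactosidase 2 nM, substrate 4-MU-alpha-Gal 80 uM, pH 4.5 citrate/Tween-20, 20 min RT. Cpd titration 0.7 nM–77 uM. Stop pH 10, fluorescence 365/440 nm; Hill-equation AC50.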
# [4] = MultiTox-Fluor Cytotoxicity Assay - LYMP1-001 - Dead Cells (AID 946)
# Procedure, shortened: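 Cytotoxicity as increased dead-cell protease fluorescence (bis-AAF-R110, 485/520 nm), read 60 min after MultiTox-Fluor reagent. Human lymphoblastoid line exposed 16 h; Hill-fitted AC50, with DMSO as 0% and 15 uM tetraoctylammonium bromide as 100%.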
# [5] = MultiTox-Fluor Cytotoxicity Assay - LYMP1-001 - Live Cells (AID 947)
# [6] = Cell Viability - LYMP1-002 - Assay at 16 hr (AID 948)
# Procedure, shortened: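 ATP luminescence (CellTiter-Glo) was measured after 16 hr compound exposure at 37 C of 2500 lymphoblastoid LYMP1-002 cells per well. Concentration-response curves were fitted with the Hill equation to give AC50.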
# [7] = MultiTox-Fluor Cytotoxicity Assay - LYMP1-002 - Live Cells (AID 955);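 note: cells exposed to compound for 16 hours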
# Procedure, shortened: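 Read-out is live-cell protease activity (cell-permeant GF-AFC substrate, fluorescence Ex/Em=405/510), where a decrease indicates acute toxicity. Human lymphoblastoid cells were treated 16 hours at 37 C in a concentration series, and AC50 values came from standard Hill modelling.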
# [8] = MultiTox-Fluor Cytotoxicity Assay - LYMP1-003 - Dead Cells (AID 961); note: nearly all actives have a fitted effect of over 70% in size
# Procedure, shortened: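 Dead-cell protease release, detected as bis-AAF-R110 fluorescence at 485/520 nm, was measured in LYMP1-003 cells after 16 h compound treatment at 37 C. AC50 values came from Hill-modeled qHTS curves normalized to DMSO (0%) and 15 uM tetraoctylammonium bromide (100%).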
# [9] = MultiTox-Fluor Cytotoxicity Assay - LYMP1-003 - Live Cells (AID 962);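 note: cells exposed to compound for 16 hours at 37 °C; cytotoxic hits lower the live-cell protease signal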
# Procedure, shortened: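 qHTS, 1536-well; 2500 cells/well LYMP1-003; 5 hr 37 C settle; cpd 16 hr 37 C; MultiTox-Fluor reagent 60 min RT; live-cell protease fluor. 405/510; Hill-fit AC50; tetraoctylammonium bromide pos. ctrl.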
# [10] = molecular target: Pyruvate kinase (Leishmania mexicana) (UniProt Q27686); assay: qHTS Validation Assay for Activators of Leishmania Mexicana Pyruvate Kinase (AID 959); conditions: purified L. mexicana pyruvate kinase, enzyme activity
# Procedure, shortened: as §1
# Chain of Pyruvate kinase PKM (Homo sapiens) (P14618 whole entry, looked up): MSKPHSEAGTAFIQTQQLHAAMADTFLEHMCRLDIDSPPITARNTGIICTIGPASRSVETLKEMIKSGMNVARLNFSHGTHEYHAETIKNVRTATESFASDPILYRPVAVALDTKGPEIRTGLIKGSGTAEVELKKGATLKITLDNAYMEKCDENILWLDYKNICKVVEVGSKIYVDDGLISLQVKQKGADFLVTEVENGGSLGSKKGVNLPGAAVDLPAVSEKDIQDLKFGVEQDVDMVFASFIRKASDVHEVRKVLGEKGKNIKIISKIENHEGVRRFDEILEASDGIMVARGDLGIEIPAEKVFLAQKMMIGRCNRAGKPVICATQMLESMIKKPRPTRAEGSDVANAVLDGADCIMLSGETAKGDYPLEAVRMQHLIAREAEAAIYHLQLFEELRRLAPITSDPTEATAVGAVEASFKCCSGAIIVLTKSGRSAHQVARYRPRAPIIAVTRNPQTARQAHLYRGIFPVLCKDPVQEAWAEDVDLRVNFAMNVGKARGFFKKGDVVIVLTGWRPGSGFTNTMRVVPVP
# Chain of Pyruvate kinase (Leishmania mexicana) (Q27686 2-499 E452W): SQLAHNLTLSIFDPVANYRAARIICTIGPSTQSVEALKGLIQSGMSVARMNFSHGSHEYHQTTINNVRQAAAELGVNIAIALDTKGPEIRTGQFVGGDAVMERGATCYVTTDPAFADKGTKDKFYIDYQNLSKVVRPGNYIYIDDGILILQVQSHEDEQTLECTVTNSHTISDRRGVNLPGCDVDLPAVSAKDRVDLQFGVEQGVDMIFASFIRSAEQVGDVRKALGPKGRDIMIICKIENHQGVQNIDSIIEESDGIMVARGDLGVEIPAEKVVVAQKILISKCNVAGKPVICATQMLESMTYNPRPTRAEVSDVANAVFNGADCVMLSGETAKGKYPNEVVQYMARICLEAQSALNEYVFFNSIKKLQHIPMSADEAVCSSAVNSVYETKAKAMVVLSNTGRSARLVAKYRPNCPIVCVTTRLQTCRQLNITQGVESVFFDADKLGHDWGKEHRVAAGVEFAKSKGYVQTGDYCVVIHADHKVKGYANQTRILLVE
# Chain of Alpha-galactosidase (Coffea arabica) (Q42656 whole entry, looked up): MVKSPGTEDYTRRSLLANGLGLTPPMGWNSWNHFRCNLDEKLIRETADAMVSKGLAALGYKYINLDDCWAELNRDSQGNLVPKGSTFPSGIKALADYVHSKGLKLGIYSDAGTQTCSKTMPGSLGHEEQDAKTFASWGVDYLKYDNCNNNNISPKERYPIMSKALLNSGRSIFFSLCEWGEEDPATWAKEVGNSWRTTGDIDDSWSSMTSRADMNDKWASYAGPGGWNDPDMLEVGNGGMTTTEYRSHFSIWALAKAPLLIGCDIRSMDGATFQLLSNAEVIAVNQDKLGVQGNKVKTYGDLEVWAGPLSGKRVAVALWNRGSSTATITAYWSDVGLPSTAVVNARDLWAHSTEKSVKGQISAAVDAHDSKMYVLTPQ
smiles,measurement,setting,value
NCC(CC(=O)O)c1ccc(Cl)cc1 (stereo not drawn),outcome,[1],inactive
same,outcome,[2],inactive
same,outcome,[3],inactive
Oc1ccc(Cl)cc1Cc1ccccc1,Potency,[4],inactive
same,outcome,[5],inactive
same,outcome,[6],inactive
same,Potency,[7],inactive
same,Potency,[8],inactive
same,Potency,[9],inactive
Cc1ncc(CNC(=O)N(CCCl)N=O)c(N)n1,outcome,[1],inactive
same,outcome,[2],inactive
same,outcome,[3],inactive
O=c1[nH]c2ccccc2n1C1CCN(CCCC(c2ccc(F)cc2)c2ccc(F)cc2)CC1,outcome,[1],inactive
same,outcome,[2],inactive
same,outcome,[3],inactive
NCC1(CC(=O)O)CCCCC1,outcome,[1],inactive
same,outcome,[2],inactive
same,outcome,[3],inactive
Clc1cccc(N2CCNCC2)c1,outcome,[1],inactive
same,outcome,[2],inactive
same,outcome,[3],inactive
CCCC(C)(COC(N)=O)COC(=O)NC(C)C (stereo not drawn),outcome,[1],inactive
same,Potency,[4],inactive
same,outcome,[6],inactive
same,outcome,[2],inactive
same,Potency,[7],inactive
same,outcome,[3],inactive
same,Potency,[8],inactive
same,Potency,[9],inactive
OCCOc1ccccc1,Potency,[4],inactive
same,outcome,[5],inactive
same,outcome,[6],inactive
same,Potency,[7],inactive
same,Potency,[8],inactive
same,Potency,[9],inactive
O=c1[nH]c2ccccc2n1CCCN1CCC(n2c(=O)[nH]c3cc(Cl)ccc32)CC1,outcome,[1],inactive
same,outcome,[2],inactive
same,outcome,[3],inactive
NN=C(N)N,outcome,[1],inactive
same,outcome,[2],inactive
same,outcome,[3],inactive
N[C@@H]1C[C@H]1c1ccccc1,outcome,[1],inactive
same,outcome,[2],inactive
same,outcome,[3],inactive
CCn1cc(C(=O)O)c(=O)c2ccc(C)nc21,outcome,[1],inactive
same,outcome,[2],inactive
same,outcome,[3],inactive
CNCC(O)c1ccc(O)cc1 (stereo not drawn),outcome,[1],inactive
same,Potency,[4],inactive
same,outcome,[5],inactive
same,outcome,[6],inactive
same,outcome,[2],inactive
same,Potency,[7],inactive
same,outcome,[3],inactive
same,Potency,[8],inactive
same,Potency,[9],inactive
CN1C[C@H](CNC(=O)OCc2ccccc2)C[C@@H]2c3cccc4c3c(cn4C)C[C@H]21,outcome,[1],inactive
same,outcome,[2],inactive
same,outcome,[3],inactive
same,Potency,[10],12.6 µM (active)
CCCN1CCC[C@@H]2Cc3nc(N)ncc3C[C@H]21,outcome,[1],inactive
same,outcome,[2],inactive
same,outcome,[3],inactive
